This is part of a sample that, as a whole, favours compounds with a hit. Of some 83,000 tested, about 20% had one in any assay.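 Compound tested at a single concentration for 48 hours in 96-well plates; a percent growth value below 10 was scored as active.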 Calls of active or inactive are those of the source.

The assay concerns HT29 colon. The assay is described as follows: NCI-60 one-dose screen, 48 h (100 = growth as untreated, 0 = no growth, -100 = all killed). Conditions: 10 µM unless noted. How it is done:
Growth inhibition of the HT29 human tumor cell line is measured as a screen for anti-cancer activity. Cells are grown in 96 well plates and exposed to the test compound for 48 hours. Compounds are tested at a single concentration, which is 10^-5 M for most compounds. The reported endpoint is percent growth (GI% or GIPRCNT), where numbers from 0 - 100% represent growth inhibition, and numbers from -100% - 0 represent cell death. For example, a value of 40 represents 60% growth inhibition. A value of 0 means no net growth occurred over the course of the experiment. A value of -40 indicates 40% of cells at the beginning of the experiment died by the end of the experiment. A value of -100 means all cells are dead at the end of the experiment.
NCI-60 Human Tumor Cell Lines Screen was performed using the standard one-dose NCI protocol, which is described in more detail at https://dtp.cancer.gov/discovery_development/nci-60/default.htm.
Compounds with GIPRCNT values below 10 were considered active. Activity score was based on GIPRCNT using the following formula: […]
Score is 0 for GIPRCNT values of 100 or above, 50 for GIPRCNT values of 0, and 100 for GIPRCNT values of -100.
On to `CC1(C)O[C@H]2OC3CCC(=O)CC3(O)[C@H]2O1` (stereo not given in full), for which the growth was 98.6% (inactive).

Regarding `O=C(NCc1ccc2c(c1)OCO2)NCC1CCCC(CNC(=O)NCc2ccc3c(c2)OCO3)C1` (stereo not given), the growth was 110% (inactive).

With `C/C(C=O)=C\c1ccc2c(c1)OCO2`, the growth is 110% (inactive).

As for `Clc1ccc(-c2nc(-c3c[nH]c4ncccc34)cs2)cc1`, the growth is 80.2% [100 µM] (inactive).

Regarding `O=C(N/N=C/c1ccc([N+](=O)[O-])cc1)c1ccc2nc(-c3ccc(Cl)cc3)[nH]c2c1`, the growth was 8.25% (active).

In the case of `COc1ccc2nc3ccccc3c(NCc3ccccc3)c2c1`, the growth was 8.49% (active).

Regarding `CCN(CC)S(=O)(=O)c1ccc(S(=O)(=O)N2CCC[C@@H](C(=O)N3CCN(C(=O)OC(C)(C)C)CC3)C2)cc1`, the growth was 91.5% (inactive).

Consider `CCN1C(=O)N(CC)C2C1NN=c1s/c(=C3\C(=O)N(CCc4ccccc4)c4ccccc43)c(=O)n12` (stereo not given), for which the growth is 0.473% (active).

`O=C1Nc2ccccc2C2c3cccn3-c3ccccc3N12` (stereo not given): the growth was 31.7% (inactive).

On to `COc1cc2c(/C=C3\C(=O)Nc4ccccc43)c(C(=O)O)[nH]c2cc1C`, for which the growth was 89.8% (inactive).

As to `COC(=O)C1=C(C)NC(C)=C(C(=O)OCC(C)C)C1c1ccccc1[N+](=O)[O-]` (stereo not given), the growth is 87.3% (inactive).

Take `CNC(=O)c1cc(Oc2ccc3nc(NC(=O)Nc4ccc(Cl)c(Cl)c4)sc3c2)ccn1`: the growth is 36.4% (inactive).

Turning to `COc1cccc(/C=C2\COc3ccc(O)cc3C2=O)c1`, the growth is 37.8% (inactive).

For `C=C1C(=O)O[C@H]2[C@H]1CC/C(CNC(=O)c1cc3ccccc3[nH]1)=C\CC[C@@]1(C)O[C@@H]21`, the growth is -59.7% (active).

As for `O=C(NCc1ccccc1O)c1cccc2ccccc12`, the growth was 107% (inactive).

Consider `O=C(Nc1ccccc1)c1sc(-c2ccccc2)cc1O`, for which the growth was 107% (inactive).

Regarding `O=C(CBr)CN1C(=O)c2ccccc2C1=O`, the growth is 99.9% (inactive).

Consider `Cc1c2cnccc2c(C)c2c1c1cc(C3OCCCO3)ccc1n2C`, for which the growth was 1.09% (active).

For `COc1ccc(C(O)c2cc3c(N)c(C(=O)Nc4cccc(Cl)c4)sc3nc2C)cc1` (stereo not given), the growth was 8.32% (active).

As to `CCOC(=O)c1c(C)c2c(n1C)CSc1cc(S(=O)(=O)c3ccccc3)c(=O)[nH]c1-2`, the growth is 0.904% [100 µM] (active).

For `COc1ccc2cc(-c3cnc4nonc4n3)ccc2c1`, the growth was 13.4% (inactive).

With `COc1cc(/C=N/Nc2ccccc2F)cc(OC)c1OC`, the growth is 93.6% (inactive).

`COc1cc(-c2nc(NC(C)=O)sc2-c2ccnc(NCCNS(=O)(=O)c3ccccc3)n2)ccc1Cl`: the growth was 3.97% (active).

Turning to `CN(C)c1ccc(-c2cc(-c3ccc(Nc4nc(Nc5ccc(Cl)cc5)nc(Nc5ccc(Cl)cc5)n4)cc3)nc(N)c2C#N)cc1`, the growth is 80.3% (inactive).

In the case of `O=C(/C=C\c1ccco1)/C=C/c1ccco1`, the growth is 108% (inactive).

In the case of `N#Cc1c(N2CCOCC2)nc(=S)[nH]c1-c1ccccc1`, the growth was 86.1% (inactive).

Consider `CC(CN)[C@@H]1CC[C@]2(CO)CC[C@]3(C)[C@H](CC[C@@H]4[C@@]5(C)CCC(N)C(C)(C)[C@@H]5CC[C@]43C)[C@@H]12` (stereo not given in full), for which the growth is -85.9% (active).

Turning to `COc1cc2c(cc1O)[C@@]1(C)[C@H](c3ccccc3Br)OC(=O)N1CC2`, the growth is 96.7% (inactive).

In the case of `COc1cc(N2C(=O)[C@H](c3ccccc3)C2c2ccc(SC)cc2)cc(OC)c1OC` (stereo not given in full), the growth was -9.59% (active).

Turning to `C=CC(=O)N1CCN(c2ccc3cccc(NC(=O)c4cnc(C)cn4)c3n2)CC1`, the growth is 51.3% (inactive).

In the case of `CCN(C(=O)N1CCN(c2cc3c(cc2F)c(=O)c(C(=O)O)cn3C2CC2)CC1)c1nc(-c2ccc(C)cc2)cs1`, the growth is 3.55% (active).

As for `CC[C@H](CC[C@@H](C)[C@H]1CC[C@H]2[C@@H]3CC[C@@H]4CC(=O)/C(=C\c5ccncc5)C[C@]4(C)[C@H]3CC[C@]12C)C(C)C`, the growth was 103% (inactive).

Regarding `C=CC(=O)NCCOc1cccc(Nc2cc(NCCCNC(=O)C3CCC3)c(Br)cn2)c1`, the growth was -15.2% (active).

With `Cc1cc(N2CCCCC2)nc(N2CCN(CC(=O)Nc3ccc4c(ccn4Cc4ccccc4)c3)CC2)n1`, the growth is 12.4% (inactive).

`Cn1c(/C=C/[N+](=O)[O-])cc2ccccc21`: the growth was -53.2% (active).

Take `O=C1N[C@@H]2[C@@H](O)[C@@H](O)[C@H](O)C[C@H]2c2cc3c(c(O)c21)OCCO3`: the growth was -14.5% (active).

As for `CCCCCCCCNc1cc2c3c(c1)CCCN3CCC2`, the growth is -9.19% (active).

Take `Cc1ccc(/C=C2\CN(C(=O)C(Cl)Cl)C/C(=C\c3ccc(C)cc3)C2=O)cc1`: the growth is -5.72% (active).

For the compound `CCCCC(=O)Nc1ncc(Cc2ccccc2Cl)s1`, the growth is 11% (inactive).

In the case of `COc1ccc(-c2cn(-c3ccc(Cl)cc3)c(SCC(=O)c3ccc([N+](=O)[O-])cc3)n2)cc1`, the growth is 89.6% (inactive).

For the origin of these results see PubChem BioAssay (NCI).
